HT1080 IDH1KD tx: toxicity to HT-1080 IDH1 knockdown cells (counter line). 2% of 360,000 active. HT-1080 IDH1 knockdown viability, ATP luminescence, 48 h. AID 686971. Potency, µM (doses to about 46.1 µM), without a hit: top-dose activity, negative = toxicity, most hits filed as cytotoxic;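 further: 0% = DMSO wells and -100% = cell-free medium wells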
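IDH1KD HT-1080 cells, 750/well, RPMI + 5% FBS; compound pinned after 2 h settling; 48 h, 37 °C; CellTiter-Glo luminescence; % activity normalised to DMSO and no-cell wells; curves fitted, classed by r2 and efficacy.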
KB-V1 cytotox: KB-V1 MDR subline cytotoxicity; Potency, µM (highest dose often 46.1 µM), hits mostly cytotoxic; 3.4% of 400,000 active; KB-V1 MDR cells viability, CellTiter-Glo, 72 h; further: nearly all actives have a fitted effect of over 60% in size
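Readout: CellTiter-Glo luminescence, 10 min after addition. Cells: KB-V1 MDR subline, 72 h at 37 degrees C with compound. Analysis: corrected, normalized data fitted to concentration-effect curves.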
KB-3-1 cytotox: KB-3-1 parental cell cytotoxicity. KB-3-1 viability, CellTiter-Glo ATP luminescence, 72 h. Potency, µM (doses to about 46.1 µM), hits mostly cytotoxic. 1.4% of 400,000 active. AID 1347075; further: nearly all actives have a fitted effect of over 60% in size
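Using CellTiter-Glo luminescence, growth of non-resistant KB-3-1 adenocarcinoma cells is assessed 72 h after pin-tool compound addition at 37 °C. Normalized responses across the concentration series yield fitted curves.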
HT1080NT lethal: kills 2HG-producing HT-1080-NT fibrosarcoma cells; HT-1080-NT fibrosarcoma viability, CellTiter-Glo ATP luminescence, 48 h; Potency, µM (series often up to 46.1 µM), without a hit: top-dose activity, negative = less viability, most hits filed as cytotoxic; 1.6% of 360,000 active; AID 686970;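 further: NT is the 2HG producing partner of a matched IDH1 knockdown line; 0% = DMSO-treated cells and -100% = media-only wells without cells; nearly all actives have a fitted effect of over 55% in size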
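Viability of the 2HG-overproducing fibrosarcoma line after 48 hours of compound exposure at 37 degrees C was determined by luminescence with CellTiter-Glo, and concentration-effect curves were then fitted and categorized.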
Starred values were filed as active, the others as inactive; i = inactive; ? = inconclusive; · = not tested or not shown; [ ] = another dose, or the depositor's remark. Only some compounds are listed: those with a hit (about 5.7% of all), similar ones and a draw of the others. The call rests on the fitted dose curve; in most records, active means well fitted curve in the direction sought with a large enough effect; inconclusive means small, poorly fitted or top-dose-only effect, or another doubt; inactive means no such curve, though single readings can be large; an effect the other way counts as inactive or inconclusive. Unless noted, on the % scale 0 is the no-effect control and ±100 the full control effect; potency means the concentration at half of the fitted maximal effect.

SMILES	HT1080 IDH1KD tx	KB-V1 cytotox	KB-3-1 cytotox	HT1080NT lethal
CCc1nnc(NC(=O)c2ccc(Cl)c(S(=O)(=O)N3CCc4ccccc43)c2)s1	-2%[9.24 µM]	13µM*	21µM*	-14%
COc1ccc2sc(-c3ccc(N(C)C)cc3)c(C#CC(C)(C)O)c2c1	?	i	i	?
CCCC(=O)N(CCc1ccc(OC)cc1)Cc1nc2ccccc2c(=O)[nH]1	?	15µM*	i	?
O=c1cc(O)c2c(=O)n(-c3ccccc3)c3c(c2o1)CCCCCC3	0%	5.2µM*	i	-3%
Cn1c(=O)c2c(n3cnnc13)-c1ccccc1CC21CCCC1	-4%	23µM*	i	-2%
O=C(O)Cn1nc(N2CCN(c3ccccc3)CC2)ccc1=O	·	i	i	·
CCCc1c(-c2ccc(F)cc2F)ncn1Cc1ccccc1OC	?	?	?	18µM*
Cc1ccc(C(=O)Nc2ccc(S(=O)(=O)N3CCCC3)cc2)o1	-5%	?	i	-13%
CCN([C@H](CO)CC(C)C)S(=O)(=O)c1ccccc1	7%	i	i	-1%
CC1C(=O)C(C)(C)C(=O)OC1c1ccccc1 (stereo not drawn)	1%	i	i	2%
Nc1nc(-c2ccccc2)c(N=Nc2ccccc2Cl)s1	18µM*	i	?	?
Clc1cccc(-n2ncc3c(NCCCN4CCOCC4)ncnc32)c1	·	i	i	·
O=C(CSc1nc(O)cc(=O)[nH]1)N1c2ccccc2Sc2ccccc21	0%	i	i	9%
O=C1N/C(=N/N=C/c2ccccc2O)SC1Cc1ccc(F)cc1 (stereo not drawn)	23µM*	?	?	?
CCN(CC)c1ccc(C2NC(=O)c3ccccc3N2)cc1 (stereo not drawn)	?	2.3µM*	4.1µM*	?
COc1ccc(N(Cc2ccccc2)S(=O)(=O)c2cccc(C(=O)Nc3ccccn3)c2)cc1	-20%	3.7µM*	?	-13%

Source: PubChem
